Calls of active or inactive are those of the source.
Columns and labels:
[1] = tested on: PRMT1 (protein arginine N-methyltransferase 1); test: small molecules binding arginine methyltransferase PRMT1 – biochemical, small-molecule microarray, 635 nm fluorescence, primary screen (AID 1088); conditions: higher = more signal;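 also: binding of Prmt1 protein to compounds spotted on small-molecule microarray slides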
[2] = growth effects on S. cerevisiae YJM789 – YJM789 clinical isolate, OD600, 24 h, basal, primary screen (AID 1089); conditions: higher = more signal, called active from +8 up or from −8 down;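 also: growth of clinical yeast isolate S. cerevisiae YJM 789 seeded 1000 cells per well; test concentration not given here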
[3] = S. pombe growth modifiers, basal conditions – strain 972, OD600, 24 h, no modulator, primary screen (AID 1090);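 also: basal condition with compound alone and no growth modifier present; test concentration not given here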; conditions: S. pombe 972 growth, higher = more signal, called active from +8 up or from −8 down
[4] = budding yeast growth modifiers under rapamycin – strain BY4716, OD600, 96 h, primary screen (AID 1091); also: test concentration not given here; conditions: S. cerevisiae BY4716 + rapamycin, higher = more signal, called active from +8 up or from −8 down
[5] = target: Torsin-1A-interacting protein 2 (Homo sapiens) (UniProt Q8NFQ8); test: small molecules binding lysate-expressed LULL1 – cell lysate, human LULL1 lysate, 635/667 nm fluorescence, primary screen (AID 1092); conditions: small-molecule microarray, hLULL1 lysate binding, 635 nm fluorescence; higher = more signal;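 also: probe is lysate of COS7 cells overexpressing human LULL1; score merges per-feature 667 nm fluorescence with signal-to-noise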
[6] = optical density change of DRC41 E. coli – strain DRC41, OD650, 24 h, E. coli filamentation project, primary screen (AID 1093);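 also: MC1000 strain lacking acrAB efflux and sulA so SOS filamentation is blocked; test concentration not given here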; conditions: E. coli DRC41 growth, higher = more signal, called active from +8 up or from −8 down
[7] = probe aLefty2 binding to arrayed compounds – biochemical, biotinylated probe, 635/667 nm fluorescence, primary screen (AID 1094); conditions: small-molecule microarray, higher = more signal;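 also: score merges spot fluorescence near 667 nm with spot signal-to-noise ratio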
[8] = tested on: Noggin (protein binding on small-molecule microarray); test: small molecules binding Noggin protein – biochemical, 635/667 nm fluorescence, primary screen (AID 1095); conditions: 635 nm fluorescence, higher = more signal;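 also: score merges 667 nm feature fluorescence with signal to noise over triplicate slides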
[9] = target: Neurogenic locus notch homolog protein 3 (Homo sapiens) (UniProt Q9UM47); test: small molecules binding NOTCH3 protein – biochemical, 635/667 nm fluorescence, primary screen (AID 1096); conditions: small-molecule microarray, 635 nm fluorescence, higher = more signal
[10] = probe aEGFR binding to arrayed compounds – biochemical, biotinylated probe, 635/667 nm fluorescence, primary screen (AID 1097); conditions: small-molecule microarray, higher = more signal;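 also: probe is a biotinylated anti-EGFR antibody binding compounds printed on slides; score combines fluorescence near 667 nm and signal to noise of each spot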

Neurogenic locus notch homolog protein 3 (Homo sapiens), sequence (Q9UM47 whole entry, looked up): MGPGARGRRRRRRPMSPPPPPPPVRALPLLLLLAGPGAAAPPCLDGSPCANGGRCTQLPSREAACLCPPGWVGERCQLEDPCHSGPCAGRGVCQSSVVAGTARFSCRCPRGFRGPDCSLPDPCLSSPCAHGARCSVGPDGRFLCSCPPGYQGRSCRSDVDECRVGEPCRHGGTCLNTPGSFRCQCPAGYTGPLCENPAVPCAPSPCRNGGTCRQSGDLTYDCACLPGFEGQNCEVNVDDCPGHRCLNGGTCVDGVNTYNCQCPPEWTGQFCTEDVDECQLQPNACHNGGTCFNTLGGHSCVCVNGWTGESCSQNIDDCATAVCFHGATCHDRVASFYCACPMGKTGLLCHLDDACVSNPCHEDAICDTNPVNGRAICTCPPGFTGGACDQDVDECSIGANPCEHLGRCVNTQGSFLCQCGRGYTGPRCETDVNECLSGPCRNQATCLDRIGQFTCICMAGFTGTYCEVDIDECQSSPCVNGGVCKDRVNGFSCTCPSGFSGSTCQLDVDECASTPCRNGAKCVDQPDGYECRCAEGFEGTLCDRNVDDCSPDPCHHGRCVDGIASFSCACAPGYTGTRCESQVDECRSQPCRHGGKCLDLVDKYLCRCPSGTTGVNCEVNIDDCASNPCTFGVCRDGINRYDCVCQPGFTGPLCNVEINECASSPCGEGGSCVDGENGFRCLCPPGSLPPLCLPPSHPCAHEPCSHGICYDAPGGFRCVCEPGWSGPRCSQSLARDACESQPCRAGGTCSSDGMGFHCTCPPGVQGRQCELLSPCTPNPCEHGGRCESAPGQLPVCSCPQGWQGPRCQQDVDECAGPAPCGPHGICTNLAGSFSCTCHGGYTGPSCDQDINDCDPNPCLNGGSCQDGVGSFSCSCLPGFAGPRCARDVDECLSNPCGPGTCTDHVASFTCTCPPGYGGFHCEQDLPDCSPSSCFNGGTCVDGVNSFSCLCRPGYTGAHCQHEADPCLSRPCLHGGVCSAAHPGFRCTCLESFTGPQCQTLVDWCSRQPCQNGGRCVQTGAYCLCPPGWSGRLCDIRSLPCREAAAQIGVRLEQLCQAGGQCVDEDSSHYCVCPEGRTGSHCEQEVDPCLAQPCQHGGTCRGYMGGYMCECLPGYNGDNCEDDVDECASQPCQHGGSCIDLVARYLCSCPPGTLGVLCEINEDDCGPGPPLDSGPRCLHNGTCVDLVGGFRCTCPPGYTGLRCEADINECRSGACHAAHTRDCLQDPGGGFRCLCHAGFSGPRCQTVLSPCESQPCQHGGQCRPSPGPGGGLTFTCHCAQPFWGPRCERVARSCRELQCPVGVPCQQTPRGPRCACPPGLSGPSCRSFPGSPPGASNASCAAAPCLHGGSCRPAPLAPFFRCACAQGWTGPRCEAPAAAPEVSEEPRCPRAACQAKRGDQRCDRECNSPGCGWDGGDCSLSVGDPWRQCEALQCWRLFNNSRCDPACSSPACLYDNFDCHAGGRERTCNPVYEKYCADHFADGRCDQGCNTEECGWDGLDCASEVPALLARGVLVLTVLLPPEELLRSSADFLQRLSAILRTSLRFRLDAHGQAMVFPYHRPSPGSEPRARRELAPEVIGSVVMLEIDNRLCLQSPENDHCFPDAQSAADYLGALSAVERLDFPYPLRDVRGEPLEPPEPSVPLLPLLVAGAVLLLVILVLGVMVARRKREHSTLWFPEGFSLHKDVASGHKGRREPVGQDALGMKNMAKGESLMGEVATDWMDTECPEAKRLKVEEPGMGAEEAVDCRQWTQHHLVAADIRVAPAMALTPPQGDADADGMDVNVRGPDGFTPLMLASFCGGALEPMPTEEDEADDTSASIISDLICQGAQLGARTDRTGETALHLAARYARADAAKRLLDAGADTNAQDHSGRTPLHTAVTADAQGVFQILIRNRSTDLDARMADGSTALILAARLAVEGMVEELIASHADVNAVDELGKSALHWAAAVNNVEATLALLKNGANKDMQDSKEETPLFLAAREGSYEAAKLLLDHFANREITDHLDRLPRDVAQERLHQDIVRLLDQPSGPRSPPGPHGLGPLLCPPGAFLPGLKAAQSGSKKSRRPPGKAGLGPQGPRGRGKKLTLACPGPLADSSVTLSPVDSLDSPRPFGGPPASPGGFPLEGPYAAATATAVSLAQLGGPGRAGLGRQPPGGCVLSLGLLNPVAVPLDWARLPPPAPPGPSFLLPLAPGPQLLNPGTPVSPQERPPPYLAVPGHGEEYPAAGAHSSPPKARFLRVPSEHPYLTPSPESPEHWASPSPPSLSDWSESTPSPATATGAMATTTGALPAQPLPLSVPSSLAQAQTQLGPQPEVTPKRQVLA
Torsin-1A-interacting protein 2 (Homo sapiens), sequence (Q8NFQ8 whole entry, looked up): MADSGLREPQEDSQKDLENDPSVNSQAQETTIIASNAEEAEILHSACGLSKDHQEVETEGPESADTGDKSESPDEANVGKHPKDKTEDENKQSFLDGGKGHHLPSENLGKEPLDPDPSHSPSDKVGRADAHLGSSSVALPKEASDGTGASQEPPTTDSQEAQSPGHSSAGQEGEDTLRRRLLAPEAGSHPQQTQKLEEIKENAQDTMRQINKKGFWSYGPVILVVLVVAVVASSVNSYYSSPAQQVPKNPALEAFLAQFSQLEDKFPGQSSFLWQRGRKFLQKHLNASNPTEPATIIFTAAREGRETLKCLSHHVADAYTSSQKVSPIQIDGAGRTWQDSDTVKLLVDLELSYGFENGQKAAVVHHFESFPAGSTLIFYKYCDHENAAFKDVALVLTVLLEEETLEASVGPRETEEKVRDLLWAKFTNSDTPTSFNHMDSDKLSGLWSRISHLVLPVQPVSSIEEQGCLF

Row | SMILES | composite z-score [1] | z-score [2] | z-score [3] | z-score [4] | composite z-score [5] | z-score [6] | composite z-score [7] | composite z-score [8] | composite z-score [9] | composite z-score [10]
1 | COC(=O)[C@@]1(Cc2ccc(F)cc2)[C@H]2c3cc(C(=O)N4CCCC4)n(CCSCCO)c3C[C@H]2CN1C(=O)c1ccccc1 | -0.665 | 0.856 (inactive) | 1.25 (inactive) | 0.727 (inactive) | 3.54 | -0.0319 (inactive) | 0.314 | -0.906 | 0.225 | 0.0726
2 | C=CCOC(=O)[C@@H]1[C@H]2C(=O)O[C@H](c3ccccc3)[C@H](c3ccccc3)N2[C@H](c2ccc(OCCOC(=O)[C@@H]3C[C@@H]4C(=O)N[C@@H](CC(C)C)C(=O)N4[C@@H]3c3ccc(O)cc3)cc2)[C@@]12C(=O)Nc1ccc(I)cc12 | 1.56 | -0.677 (inactive) | 1.63 (inactive) | 18.2 (active) | 1.82 | 1.16 (inactive) | -0.0321 | 1.69 | 1.08 | 0.105
3 | COc1ccc(CCNC(=O)[C@@]2(C)c3ccccc3C(=O)N(Cc3ccc(OC(F)(F)F)cc3)[C@H]2c2ccc(CO)cc2)cc1 | 1.55 | -0.219 (inactive) | -0.553 (inactive) | 0.997 (inactive) | 2.25 | -0.663 (inactive) | -0.403 | 1.11 | 0.743 | 0.686
4 | C=CCOC(=O)[C@H]1[C@@H]2C(=O)O[C@@H](c3ccccc3)[C@@H](c3ccccc3)N2[C@@H](c2ccc(OCCOC(=O)[C@H]3C[C@H]4C(=O)NCC(=O)N4[C@H]3c3ccc(O)cc3)cc2)[C@]12C(=O)Nc1ccccc12 | 1.48 | 1.71 (inactive) | 1.61 (inactive) | 4.1 (inactive) | 2.58 | -0.0665 (inactive) | 0.0337 | 1.22 | 1.09 | 0.0656
5 | CN1C2C=C(c3ccc(CO)cc3)C(C3C(=O)N(C(N)=O)C(=O)C32)C1C1CC1 (stereo not given) | 0.132 | -1.07 (inactive) | -0.257 (inactive) | 1.2 (inactive) | -0.0967 | 0.214 (inactive) | -0.178 | -0.4 | -0.607 | -0.201
6 | CC1(C)OB(/C=C\CC(OC(=O)c2ccncc2)c2ccccc2)OC1(C)C (stereo not given) | -0.477 | -1.7 (inactive) | -1.3 (inactive) | 1.99 (inactive) | 0.962 | 1.04 (inactive) | 1.22 | -1.92 | -1.73 | -0.244
7 | COC(=O)[C@@]1(Cc2ccc(OC)cc2)[C@@H]2[C@@H](CC(=O)[C@H]2CC(=O)C(=O)N(C)C)CN1C(=O)c1ccccc1 | 0.707 | -0.0616 (inactive) | 1.61 (inactive) | 3.34 (inactive) | 3.24 | -0.163 (inactive) | 1.11 | -0.458 | 1.01 | 0.766
8 | C=C(C(=O)CC[C@@H](OC(=O)c1ccccc1-c1ccccc1C(=O)O)c1cccc(OCCO)c1)C(C)C | 1.46 | 0.433 (inactive) | -0.0072 (inactive) | -0.641 (inactive) | -0.104 | 0.355 (inactive) | -0.118 | 0.782 | 0.164 | -0.182
9 | COC(=O)[C@@]1(Cc2ccc(F)cc2)[C@H]2c3cc(C(=O)N(C)C)n(Cc4cccc5ccccc45)c3C[C@H]2CN1C(=O)c1ccccc1 | -0.72 | 1.43 (inactive) | 1.54 (inactive) | 2.69 (inactive) | 4.03 | -1.15 (inactive) | 0.323 | -0.192 | -0.0287 | 0.0776
10 | CCCC1(C(=O)OC)C=C2C(=C(C(C)C)C(=O)C2C)CN1 (stereo not given) | -1.32 | 0.128 (inactive) | 0.0695 (inactive) | 0.767 (inactive) | 0.268 | -1.24 (inactive) | 0.115 | -0.797 | -0.493 | -0.146
11 | CC(C)c1ccc(NN2C(C(O)C3=C[C@H]4C[C@@H](C3)C4(C)C)C=CC3C(=O)N(c4ccccc4)C(=O)C32)cc1 (stereo not given in full) | 1.32 | 0.191 (inactive) | -0.0249 (inactive) | 0.264 (inactive) | 2.6 | -0.661 (inactive) | 0.363 | 0.501 | 1.08 | 0.114
12 | CCOC(=O)C1=C[C@@H](C(C)(C)C)N(S(=O)(=O)c2ccc(C)cc2)[C@H]1c1ccc(OC)cc1 | 1.55 | 0.443 (inactive) | 2.17 (inactive) | 1.54 (inactive) | 3.07 | 0.1 (inactive) | -0.0865 | 1.18 | 1.09 | 0.0301
13 | CO[C@H]1O[C@H](CO)[C@@H](OC(=O)Nc2cccc(F)c2)[C@H](OC(=O)Nc2ccc3c(c2)OCO3)[C@@H]1OC(=O)Nc1ccc2c(c1)OCO2 | 1.53 | 1.79 (inactive) | 1.24 (inactive) | 7.48 (inactive) | 3.48 | -0.0741 (inactive) | 0.126 | 0.691 | 1.08 | -0.039
14 | CC[C@@H](O[Si](C#C[Si](C(C)C)(C(C)C)C(C)C)(C(C)C)C(C)C)c1cn([C@H](C)c2ccccc2)nn1 | 0.991 | 0.685 (inactive) | 0.0803 (inactive) | 0.529 (inactive) | 0.382 | 0.612 (inactive) | -0.148 | 0.391 | 0.785 | -0.0332
15 | COCCOC(=O)N1C(=O)[C@@]2(c3ccccc31)[C@H](C(=O)Nc1nc3ccccc3s1)[C@H]1C(=O)O[C@H](c3ccccc3)[C@H](c3ccccc3)N1[C@@H]2c1ccccc1OCCO | 1.56 | 2.4 (inactive) | 2.78 (inactive) | 5.08 (inactive) | 2.73 | 0.694 (inactive) | 0.248 | 0.579 | 1.1 | -0.0035
16 | [N-]=[N+]=NCc1ccccc1[C@H]1OC(c2ccc(OCCCO)cc2)=N[C@@]1(Cc1ccccc1N=[N+]=[N-])C(N)=O | 1.56 | 0.61 (inactive) | -0.678 (inactive) | -1.39 (inactive) | 3.31 | 0.0539 (inactive) | 0.0573 | 0.412 | 1.09 | 0.0009
17 | C=CCNC(=O)[C@@H]1[C@H]2C(=O)O[C@H](c3ccccc3)[C@H](c3ccccc3)N2[C@H](c2ccc(OCCO)cc2)[C@@]12C(=O)Nc1ccc(C#CC3=CCCCC3)cc12 | 1.54 | 1.78 (inactive) | 1.18 (inactive) | 3.36 (inactive) | 2.94 | -0.639 (inactive) | -0.168 | 0.918 | 1.14 | 0.0526
18 | COC(=O)[C@@]1(Cc2ccc(F)cc2)[C@H]2c3cc(C(=O)N4CCCC4)n(C[C@H](O)CO)c3C[C@H]2CN1C(=O)c1ccccc1 | -0.399 | -0.161 (inactive) | 1.34 (inactive) | -0.0363 (inactive) | 1.57 | -0.836 (inactive) | 1.03 | -0.123 | 0.176 | 0.732
19 | COc1ccc(NN2C(C(O)c3ccc(F)cc3)C=CC3C(=O)N(C4CCCCC4)C(=O)C32)cc1 (stereo not given) | 1.56 | 0.0646 (inactive) | 1.09 (inactive) | 0.91 (inactive) | 3.24 | -0.637 (inactive) | 0.12 | 0.169 | 1.07 | 0.0903
20 | CC(C)N1CC=CC23O[C@@H]4/C=C\CCCOC(=O)C4[C@H]2C(=O)N(C(C)CO)[C@@H]3C1=O (stereo not given in full) | 0.336 | -1 (inactive) | -1.09 (inactive) | -1.08 (inactive) | 1.95 | 1.8 (inactive) | -0.174 | -1.25 | -0.155 | -0.297
21 | O=C(NCCN1CCOCC1)[C@@H]1c2ccccc2C(=O)N(CC23CC4CC(CC(C4)C2)C3)[C@H]1c1ccc(CO)cc1 | 1.55 | -0.43 (inactive) | -1.27 (inactive) | 0.223 (inactive) | 3.23 | 0.534 (inactive) | 0.0735 | 0.495 | 1.05 | 0.0353
22 | COc1cc(Cc2cc3c(c(CCc4ccccc4)n2)[Si](C(C)C)(C(C)C)O[C@H]3c2ccccc2)cc(OC)c1OC | -0.651 | -2.28 (inactive) | -19.9 (active) | -0.549 (inactive) | -0.355 | -0.637 (inactive) | -0.0284 | -0.288 | -0.446 | -0.129
23 | COC(=O)[C@H]1N=C(c2ccc(OCCCO)cc2)O[C@H]1c1ccccc1N=[N+]=[N-] | 1.08 | -0.651 (inactive) | -4.13 (inactive) | -1.09 (inactive) | 2.73 | 0.112 (inactive) | 0.588 | 0.0025 | -0.0392 | 0.131
24 | NCCCCCCNC(=O)[C@@H]1C[C@@H]2C(=O)NCC(=O)N2[C@@H]1c1cccc(OCCO)c1 | 1.37 | -0.205 (inactive) | -0.542 (inactive) | -0.138 (inactive) | 2.11 | 1.04 (inactive) | 0.0997 | 1.12 | 0.783 | 0.0988
25 | COC(=O)C1=CC(CCCO)=CC(c2ccc(CN3CCCC3)cc2)N(C)C=C1C(=O)OC (stereo not given) | 0.853 | -0.512 (inactive) | 0.0939 (inactive) | -0.19 (inactive) | 3.4 | 0.0791 (inactive) | 0.0723 | -0.2 | 0.276 | 0.0816
26 | CC(C)C[C@@H]1NC(=O)[C@@H]2C[C@H](C(=O)NCCCCCCNC(=O)CS)[C@H](c3ccc(O)cc3)N2C1=O | 1.53 | 0.279 (inactive) | 0.101 (inactive) | 0.971 (inactive) | 2.93 | 1.27 (inactive) | 0.0277 | 1.26 | 1.11 | 0.0886
27 | CC(CO)N1C(=O)[C@@H]2[C@H]3C(=O)OCC=C[C@H]3OC23C=CCN(c2ccc4ccccc4c2)C(=O)[C@@H]13 (stereo not given in full) | -0.534 | -0.112 (inactive) | -0.688 (inactive) | -0.128 (inactive) | -1.16 | -0.594 (inactive) | 0.111 | -1.89 | -1.4 | -0.301
28 | C[C@]1(C(=O)NC2CC2)c2ccccc2C(=O)N(Cc2cc(F)cc(C(F)(F)F)c2)[C@H]1c1ccc(CO)cc1 | 1.52 | 0.257 (inactive) | -0.194 (inactive) | 0.217 (inactive) | 3.29 | 0.299 (inactive) | -0.188 | -0.104 | 0.518 | -0.312
29 | CCOC(=O)C1=CCC(c2ccncc2)N(S(=O)(=O)c2ccc(C)cc2)C1 (stereo not given) | 1.36 | -2.24 (inactive) | -2.69 (inactive) | 8.79 (active) | 3.84 | 0.336 (inactive) | -0.0585 | 0.361 | 1.09 | 0.0642

Reference: PubChem BioAssay
